# The list is not random: actives were taken first. Their share in the collection is about 7.4%.
# FLuc modulator = inhibits or activates purified firefly luciferase, miR-21 counter-screen. purified FLuc, Km substrates, luminescence inhibition. Potency, µM (series often up to 57.5 µM), for inactives: at the top dose activity change, negative = inhibition, usual class: inhibitors. actives 6.9% (n = 360,000). AID 588342;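 also: plate controls were vehicle for no effect and reference inhibitor for full effect; nearly all actives have a fitted effect of over 55% in size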
# Target sequence (P08659 whole entry, looked up): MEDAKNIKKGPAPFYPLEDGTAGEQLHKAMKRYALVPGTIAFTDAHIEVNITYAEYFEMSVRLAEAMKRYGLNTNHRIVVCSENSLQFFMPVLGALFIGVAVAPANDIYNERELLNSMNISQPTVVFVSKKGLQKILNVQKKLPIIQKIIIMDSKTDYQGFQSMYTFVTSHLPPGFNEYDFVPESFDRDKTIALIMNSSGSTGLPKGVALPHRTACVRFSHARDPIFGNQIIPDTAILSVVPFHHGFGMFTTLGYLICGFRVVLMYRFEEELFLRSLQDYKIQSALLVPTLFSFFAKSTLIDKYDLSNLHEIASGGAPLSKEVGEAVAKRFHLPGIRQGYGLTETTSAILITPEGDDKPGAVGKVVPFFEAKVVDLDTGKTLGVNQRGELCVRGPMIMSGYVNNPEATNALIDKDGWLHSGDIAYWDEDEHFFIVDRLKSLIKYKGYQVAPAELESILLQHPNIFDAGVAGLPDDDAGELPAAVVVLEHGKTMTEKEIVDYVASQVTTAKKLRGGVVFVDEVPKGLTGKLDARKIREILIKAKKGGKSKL
#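 Purified P. pyralis luciferase (10nM final) with 10uM D-luciferin and 10uM ATP (Km levels) in 50mM Tris acetate pH 7.5, 10mM Mg acetate, 0.01% Tween-20, 0.05% BSA; qHTS 6-point titration, ~60 µM downward; luminescence read.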
# Rab9 prom act = activates the Rab9 promoter; Huh7 Rab9 promoter-luciferase reporter, luminescence, 24 h; Potency, µM (doses to about 9.22 µM), for the others: at the top dose activation, negative = inhibition, hits mostly activators; actives 2.8% (n = 320,000); AID 485297; also: % of control where 0% means no effect; nearly all actives have a fitted effect of over 60% in size
#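 Rab9 promoter-driven luciferase in stably transfected Huh7 cells; 1500 cells/well rested 2 h, exposed to compound in DMSO for 24 h at 37 °C, 5% CO2. Luminescence read 10 min after adding luciferase reagent at ambient temperature.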
# SMN2 splice enh = SMN2 splice variant enhancement | HEK293 SMN2-luciferase splicing reporter, luminescence, 30-36 h | Potency, µM (titrated, usually from 46.1 µM), without a hit: at the top dose activity change, positive = activation, hits mostly activators | actives 2.8% (n = 210,000) | AID 1458; also: % of control where 0% means no effect; nearly all actives have a fitted effect of over 55% in size
#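 HEK293 cells carry an SMN2 […]–luciferase reporter in which exon 7 inclusion puts luciferase in frame. Cells were plated 10-12 h before compound addition, then incubated 30-36 h at 37C. ONE-Glo luminescence was read; sodium butyrate at 4.5 mM final served as control.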
# ELG1 genotox = inducers of genotoxicity in HEK293T ELG1-luciferase cells; Potency, µM (titrated, usually from 46 µM), for inactives: at the highest dose activity change, positive = activation, actives largely listed as activators; actives 1.3% (n = 330,000); HEK293T ELG1-luciferase reporter, luminescence, 16 h; also: % of control where 0% means no effect; nearly all actives have a fitted effect of over 60% in size
#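 16 hr compound incubation (37 °C, 5% CO2) of HEK293T cells carrying luciferase-tagged ELG1; luciferase then measured by ONE-Glo luminescence after 30 min at RT.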
# NPC1 prom act = activators of NPC1 promoter | actives 2.4% (n = 320,000) | AID 485313 | Potency, µM (top dose mostly 9.22 µM), inactives show at the highest dose activation, actives largely listed as activators | Huh7 NPC1 promoter luciferase reporter, 24 h; also: % of control where 0% means no effect; nearly all actives have a fitted effect of over 60% in size
#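 Stably transfected Huh7 (NPC1 promoter→luciferase), 1500 cells/well in Opti-MEM + 10% FBS, 2 h settle, then compound 24 h at 37 °C. Luminescence after 10 min with Amplite reagent.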
# * = called active by the depositor; ? = inconclusive; . = no result shown; [ ] = remark or other dose. Calls follow the shape of the dose curve; as a rule, active = well fitted curve in the direction sought with a large enough effect; inconclusive = small, poorly fitted or top-dose-only effect, or another doubt; inactive = no such curve, though single readings can be large; an effect the other way counts as inactive or inconclusive. Potency is read from the fitted curve at half-maximal effect.
SMILES,FLuc modulator,Rab9 prom act,SMN2 splice enh,ELG1 genotox,NPC1 prom act
O=C(/C=C/c1ccc(F)cc1)c1ccccc1Br,19µM*,-3.7%,-7.5%,-15.3%,-2.6%
O=C(O)c1cn(-c2ccccc2)nc1-c1ccc(F)cc1,?,0.6%,.,-0.2%[9.26 µM],-2.3%
CCc1ccccc1N1C(=O)N(CC(=O)c2ccc(Cl)cc2)c2ccccc2S1(=O)=O,0.4%,.,.,.,.
CCOc1ccc2nc(NC(=O)CSc3cn[nH]n3)sc2c1,2.69µM*,4.47µM*,.,4.61µM*,2.82µM*
Cc1ccc(NC(=O)CCc2c(C)nn(-c3ccc(N4CCOCC4)nn3)c2C)cc1,?,24.8%,.,10.5%,6.4%
C#CCN(CC=C)C(=O)c1ccc(OC2CCN(S(=O)(=O)N(C)C)CC2)cc1,?,?,.,-0.6%,20.5%
CCc1nnc(NC(=O)c2ccc(COc3ccccc3)o2)s1,-13.5%,3.3%,-2.3%,16.0%,2.2%
CNc1ncc(C(=O)c2ccc(-c3ccccc3)cc2)s1,3.01µM*,2.51µM*,.,?,2µM*
CC(C)(C)c1cc(NC(=O)Nc2ccccc2OC(F)(F)F)no1,-2.2%,-2.5%,.,0.8%,1.7%
COc1ccc(OCc2cccc(C(=O)Nc3cc(C)on3)c2)cc1,3.79µM*,0.1µM*,0.199µM*,?,0.1µM*
O=C(OCc1nc(-c2ccccc2Cl)no1)c1ccco1,12µM*,-0.3%,.,1.2%,0.9%
Cc1ccc(-c2cc(C(=O)N3CCCC3)no2)cc1,0.757µM*,?,0.891µM*,0.231µM*,?
O=C(Nc1ccc(OCC(F)(F)C(F)F)c(C(F)(F)F)c1)c1ccccc1O,21.3µM*,-35.2%,-30.1%,13.9%,0.3%
O=C(CN1C(=O)c2ccccc2S1(=O)=O)NCc1ccccc1Cl,-19.9%,2.5%,2.2%,0.2%,-1.8%
O=C1N/C(=N/O)S/C1=C/c1cccc([N+](=O)[O-])c1,21.3µM*,-0.6%,-13.5%,5.0%,9.5%
CCn1cc(CNC(=O)c2ccc3nc(Cc4ccccc4F)oc3c2)cn1,?,-5.8%,.,9.7%,0.5%
Cc1cc(C)c(C#N)c(SCC(=O)Nc2ccccc2C#N)n1,2.8%,.,.,.,.
CCOc1ccc(-n2c(=O)c3c(C)c(C)sc3n(Cc3cc(=O)n4cc(Cl)ccc4n3)c2=O)cc1,0.3%,.,-4.2%,.,.
CCc1ccc(OCC(=O)NC(=S)Nc2ccc(F)cc2)c(Br)c1,?,-2.3%,-16.3%,12.4%,0.1%
Cc1cc(C)nc(N/N=C/c2cc(Br)ccc2O)n1,8.49µM*,-6.6%,.,?,-6.1%
c1ccc2c(c1)Cn1nc(Cc3nc4c(s3)CCCC4)nc1-2,16.9µM*,?,?,?,5.7%
Cc1ccc2nc(-c3ccc(NC(=O)COC(=O)c4cncc(Br)c4)cc3)sc2c1,1.69µM*,0.316µM*,0.562µM*,1.3µM*,?
O=c1c2oc3ccccc3c2n(Cc2ccc(Cl)cc2)c(=O)n1Cc1ccc2c(c1)OCO2,-6.0%,.,.,.,.
Cc1ccc(/C=C2/Sc3ccc(C(=O)N4CCN(c5ccccn5)CC4)cc3NC2=O)cc1,13.5µM*,-2.3%,.,-4.3%,-5.3%
CCN(CC)S(=O)(=O)c1ccc(NC(=O)c2ccc3c(=O)n4c(nc3c2)CCCCC4)cc1,1.9%,.,-64.8%,.,.
SMILES,FLuc modulator,Rab9 prom act,SMN2 splice enh,ELG1 genotox,NPC1 prom act
CC1CCCCC12NC(=O)N(CC(=O)Nc1cccc(S(=O)(=O)N3CCCCC3)c1)C2=O (stereo unspecified),1.8%,-0.7%,.,0.5%,-3.0%
CCOC(=O)N1CCc2c(sc3c2c(=O)n(-c2ccc(CC)cc2)c(=O)n3Cc2cc(C)ccc2C)C1,0.7%,.,-6.1%,.,.
O=C(COC(=O)c1ccc(O)cc1O)Nc1ccc2c(c1)OCCO2,15.1µM*,-1.6%,.,?,-0.2%
O=C(COc1ccccc1[N+](=O)[O-])Nc1ccc2c(c1)OCO2,4.78µM*,2.24µM*,12.6µM*,9.2µM*,2.51µM*
Cc1cc(C)cc(NC(=O)c2ccc3nc[nH]c3c2)c1,6.75µM*,12.8%,-4.0%,9.8%,11.5%
CCOC(=O)N1CCN(C(=O)Cn2nc(C)n3nc(-c4ccc(CC)cc4)cc3c2=O)CC1,4.78µM*,5.8%,.,14.1%,5.6%
O=C(NCCc1ccccc1)c1ccc2c(c1)OCCCO2,0.0601µM*,?,.,?,-37.0%
COc1ccc(C(=O)O/N=C(\N)c2ccc(Br)cc2)cc1,3.01µM*,?,.,15.9%,?
O=C(N/N=C/c1cccc2ccccc12)c1ccccc1Cl,7.57µM*,2.7%,.,5.9%,-2.3%
Cc1ccc(S(=O)(=O)N2CCOCC2)cc1C(=O)OCC(=O)c1ccc[nH]1,1.5%,-1.1%,.,0.1%,-1.9%
O=C(NCC1CCCO1)c1csc(Nc2cccc3ccccc23)n1 (stereo unspecified),21.3µM*,-28.0%,.,?,-30.1%

# Assay outcomes from PubChem BioAssay.
